Measured values from PubChem BioAssay.
Active and inactive are the calls of the source.

Assays:
[1] = binders of probe aFSTL3 on microarray, primary screen, stem cell growth factor project, biochemical, small-molecule microarray, fluorescence 635/667 (AID 1064); conditions: higher = more signal;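 note: measures binding of the biotinylated anti-FSTL3 antibody to printed compounds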
[2] = binders from COS7 lysate, DM2A8 probe, primary screen, torsin A project, cell lysate, small-molecule microarray, fluorescence 635/667 (AID 1065); conditions: higher = more signal, COS7 lysate expressing mutant human TOR1A
[3] = binders of probe aFGF2 on microarray, primary screen, stem cell growth factor project, biochemical, small-molecule microarray, fluorescence 635/667 (AID 1067); conditions: higher = more signal;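 note: measures binding of biotinylated aFGF2 protein to printed compounds on slides; z-score merges feature fluorescence and signal-to-noise across triplicate slides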
[4] = binders of probe aFGF10 on microarray, primary screen, stem cell growth factor project, biochemical, small-molecule microarray, fluorescence 635/667 (AID 1071); conditions: higher = more signal;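 note: score merges 667 nm spot intensity and signal to noise from triplicate slides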
[5] = target: Neurogenic locus notch homolog protein 2 (Homo sapiens) (UniProt Q04721); assay: Notch2 binders on small-molecule microarrays, primary screen, biochemical, small-molecule microarray, 635 nm fluorescence, stem cell growth factors (AID 1073); conditions: Notch2 binding, higher = more signal
Sequence of Neurogenic locus notch homolog protein 2 (Homo sapiens) (Q04721 whole entry, looked up, canonical isoform): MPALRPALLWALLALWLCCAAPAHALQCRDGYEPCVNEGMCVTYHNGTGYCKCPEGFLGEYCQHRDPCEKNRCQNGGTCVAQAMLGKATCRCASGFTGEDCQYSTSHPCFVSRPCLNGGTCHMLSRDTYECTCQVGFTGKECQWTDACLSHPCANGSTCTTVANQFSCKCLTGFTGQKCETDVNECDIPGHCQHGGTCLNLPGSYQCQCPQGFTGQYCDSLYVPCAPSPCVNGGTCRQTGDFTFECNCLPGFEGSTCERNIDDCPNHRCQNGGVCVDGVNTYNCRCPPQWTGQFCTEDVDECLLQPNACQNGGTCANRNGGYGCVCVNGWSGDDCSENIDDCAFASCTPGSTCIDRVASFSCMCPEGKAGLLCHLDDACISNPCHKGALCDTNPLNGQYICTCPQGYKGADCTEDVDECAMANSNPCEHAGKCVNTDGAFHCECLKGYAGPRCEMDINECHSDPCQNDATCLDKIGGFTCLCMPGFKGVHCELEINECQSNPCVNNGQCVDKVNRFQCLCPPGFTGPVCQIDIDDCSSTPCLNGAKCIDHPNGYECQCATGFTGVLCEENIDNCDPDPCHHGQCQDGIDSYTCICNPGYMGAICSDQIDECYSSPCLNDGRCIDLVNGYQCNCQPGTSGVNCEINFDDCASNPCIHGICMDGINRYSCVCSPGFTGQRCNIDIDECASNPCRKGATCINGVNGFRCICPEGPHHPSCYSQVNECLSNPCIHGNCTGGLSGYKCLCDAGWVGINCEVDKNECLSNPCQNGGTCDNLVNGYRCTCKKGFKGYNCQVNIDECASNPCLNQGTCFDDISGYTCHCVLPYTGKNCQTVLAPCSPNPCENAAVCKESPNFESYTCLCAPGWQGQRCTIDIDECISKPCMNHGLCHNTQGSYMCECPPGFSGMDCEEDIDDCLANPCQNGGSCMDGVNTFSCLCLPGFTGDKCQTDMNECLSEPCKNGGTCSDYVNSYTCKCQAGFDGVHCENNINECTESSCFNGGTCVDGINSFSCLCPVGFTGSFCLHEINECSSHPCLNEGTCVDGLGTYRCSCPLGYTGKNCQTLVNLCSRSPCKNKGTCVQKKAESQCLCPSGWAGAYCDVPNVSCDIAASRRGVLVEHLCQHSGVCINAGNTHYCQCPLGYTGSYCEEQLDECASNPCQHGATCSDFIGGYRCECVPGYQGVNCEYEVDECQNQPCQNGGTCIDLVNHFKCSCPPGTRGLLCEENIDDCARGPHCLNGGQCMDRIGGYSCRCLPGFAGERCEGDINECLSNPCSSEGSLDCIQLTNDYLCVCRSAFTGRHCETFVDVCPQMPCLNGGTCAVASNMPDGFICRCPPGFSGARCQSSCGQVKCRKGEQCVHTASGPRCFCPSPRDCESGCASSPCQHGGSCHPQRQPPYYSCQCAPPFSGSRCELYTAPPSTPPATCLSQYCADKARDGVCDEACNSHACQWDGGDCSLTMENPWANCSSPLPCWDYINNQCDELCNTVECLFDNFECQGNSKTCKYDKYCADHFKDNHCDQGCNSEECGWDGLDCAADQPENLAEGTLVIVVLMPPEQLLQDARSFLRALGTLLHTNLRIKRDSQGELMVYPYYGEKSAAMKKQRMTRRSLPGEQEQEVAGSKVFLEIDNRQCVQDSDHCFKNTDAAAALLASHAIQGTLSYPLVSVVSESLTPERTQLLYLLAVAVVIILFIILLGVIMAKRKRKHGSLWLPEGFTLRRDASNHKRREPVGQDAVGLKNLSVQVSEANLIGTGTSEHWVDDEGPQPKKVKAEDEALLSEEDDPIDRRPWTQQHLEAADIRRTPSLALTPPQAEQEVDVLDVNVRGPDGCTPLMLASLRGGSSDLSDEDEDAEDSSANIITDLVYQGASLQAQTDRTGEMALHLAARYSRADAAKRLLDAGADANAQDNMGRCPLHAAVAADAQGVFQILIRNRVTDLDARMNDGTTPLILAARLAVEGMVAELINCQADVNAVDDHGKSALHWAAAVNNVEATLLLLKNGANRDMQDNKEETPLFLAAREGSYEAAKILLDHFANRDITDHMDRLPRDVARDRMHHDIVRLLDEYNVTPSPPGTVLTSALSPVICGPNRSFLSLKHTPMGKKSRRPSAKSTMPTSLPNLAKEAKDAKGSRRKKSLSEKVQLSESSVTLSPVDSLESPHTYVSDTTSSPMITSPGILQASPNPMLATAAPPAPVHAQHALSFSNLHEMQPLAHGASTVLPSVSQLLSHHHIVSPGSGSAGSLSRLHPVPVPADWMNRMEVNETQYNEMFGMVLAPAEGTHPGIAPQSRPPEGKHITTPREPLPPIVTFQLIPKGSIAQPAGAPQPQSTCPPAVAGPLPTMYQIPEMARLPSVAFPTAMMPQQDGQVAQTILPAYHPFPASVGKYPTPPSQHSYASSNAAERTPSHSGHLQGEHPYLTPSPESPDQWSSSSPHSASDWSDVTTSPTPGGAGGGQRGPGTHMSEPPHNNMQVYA

[6] = target: Pro-neuregulin-1, membrane-bound isoform (Homo sapiens) (UniProt Q02297); assay: NRG1 binders on small-molecule microarrays, primary screen, psychiatric disease protein project, biochemical, small-molecule microarray, fluorescence 635/667 (AID 1075); conditions: NRG1 binding, 635 nm fluorescence, higher = more signal;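 note: score combines 667 nm spot fluorescence with signal to noise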
Sequence of Pro-neuregulin-1, membrane-bound isoform (Homo sapiens) (Q02297 whole entry, looked up, the tested form may be a part, canonical isoform): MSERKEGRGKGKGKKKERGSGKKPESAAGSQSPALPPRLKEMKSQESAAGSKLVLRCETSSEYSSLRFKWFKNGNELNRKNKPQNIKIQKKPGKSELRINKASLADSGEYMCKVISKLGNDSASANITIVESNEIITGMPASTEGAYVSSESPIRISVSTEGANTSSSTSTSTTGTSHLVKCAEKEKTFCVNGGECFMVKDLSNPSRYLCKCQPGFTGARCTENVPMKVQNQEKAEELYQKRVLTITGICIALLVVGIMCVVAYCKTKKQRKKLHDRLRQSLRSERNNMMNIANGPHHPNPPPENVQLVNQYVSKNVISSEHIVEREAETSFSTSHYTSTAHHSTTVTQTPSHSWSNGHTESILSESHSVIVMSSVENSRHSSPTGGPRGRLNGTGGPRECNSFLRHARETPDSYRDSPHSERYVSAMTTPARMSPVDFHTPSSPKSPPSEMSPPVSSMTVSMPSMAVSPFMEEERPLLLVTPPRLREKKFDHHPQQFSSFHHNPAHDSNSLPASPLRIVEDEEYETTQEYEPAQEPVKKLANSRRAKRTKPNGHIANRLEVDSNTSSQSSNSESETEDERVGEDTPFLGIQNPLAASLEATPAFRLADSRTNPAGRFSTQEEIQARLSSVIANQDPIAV

[7] = system: Neuregulin-1 EGF-like domain; assay: binders of neuregulin-1 EGF-like domain, primary screen, biochemical, small-molecule microarray, 635 nm fluorescence (AID 1081); conditions: small-molecule microarray binding, higher = more signal;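 note: binding of the protein to compounds printed on small-molecule microarray slides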
[8] = FRG1 promoter luciferase signal modulators, primary screen, FRG1 inhibition for FSHD, cell-based, C2C12 myotubes, firefly/Renilla luciferase, luminescence (AID 1084); conditions: higher = more signal, called active from +8 up or from −8 down
[9] = binders of probe aFST on microarray, primary screen, stem cell growth factor project, biochemical, small-molecule microarray, fluorescence 635/667 (AID 1086); conditions: higher = more signal;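 note: score merges 667 nm fluorescence with signal-to-noise of each printed compound spot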
[10] = binders of probe aHhip on microarray, primary screen, stem cell growth factor project, biochemical, small-molecule microarray, fluorescence 635/667 (AID 1087); conditions: higher = more signal;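 note: score merges spot fluorescence at 667nm with spot signal to noise ratio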

SMILES	composite z-score [1]	composite z-score [2]	composite z-score [3]	composite z-score [4]	composite z-score [5]	composite z-score [6]	composite z-score [7]	z-score [8]	composite z-score [9]	composite z-score [10]
CC(C)(C)OC(=O)CC[C@@]1(C(N)=O)N=C(c2ccc(OCCCO)cc2)O[C@@H]1c1ccccc1	0.0075	1.93	-0.0399	0.558	1.29	1.71	1.24	0.18 (inactive)	1.05	-0.134
Cc1ccc(S[C@]2(C(=O)NC(C)C)CC(=O)N(Cc3ccccc3Cl)[C@@H]2c2ccc(CO)cc2I)cc1	0.319	-0.756	-0.223	-0.719	-1.31	1.85	1.02	-1.42 (inactive)	-0.377	-0.0994
O=C1OCCC/C=C\[C@H]2OC34C=CCN(c5ccc6ccccc6c5)C(=O)[C@H]3N(CCCCCCO)C(=O)[C@@H]4C12 (stereo not given in full)	0.221	-0.295	-0.0824	-0.648	-1.15	-0.177	1.25	-0.824 (inactive)	-0.307	-0.0239
C=CCOC(=O)[C@H]1[C@@H]2C(=O)O[C@@H](c3ccccc3)[C@@H](c3ccccc3)N2[C@@H](c2ccc(OCCOC(=O)[C@@H]3C[C@@H]4C(=O)N5CCC[C@H]5C(=O)N4[C@@H]3c3cccc(OCCO)c3)cc2)[C@]12C(=O)Nc1ccccc12	0.0458	0.629	0.0584	0.808	0.761	1.26	1.31	0.999 (inactive)	0.356	0.382
CCOC(=O)[C@H]1C/C=C/C[C@H](C(=O)OCC)C(=O)O[C@H]2[C@@H](OC)O[C@H](CO)[C@@H](OC(=O)Nc3cccc(F)c3)[C@@H]2OC1=O	-0.621	-0.125	-0.0766	0.39	0.196	1.21	1.15	0.15 (inactive)	0.0218	-0.444
CN1C(=O)C2C=CC(C(O)c3cc(C(F)(F)F)cc(C(F)(F)F)c3)N(N3CCCCC3)C2C1=O (stereo not given)	0.104	-0.392	0.0173	0.395	1.41	0.416	0.892	0.215 (inactive)	0.498	-0.335
CN1C(=O)C2C=CC(C(O)c3cccs3)N(Nc3ccccc3)C2C1=O (stereo not given)	0.0812	0.552	-0.0628	0.415	0.94	1.22	1.4	-0.263 (inactive)	0.388	0.261
C#CCNC(=O)[C@H](Cc1ccccc1)NC(=O)CCC(=O)O	-0.0733	-0.267	-0.158	-0.704	-1.46	-0.592	-0.33	0.338 (inactive)	1.03	-0.0994
COc1cc(OC)c(C(O)C2C=CC3C(=O)NC(=O)C3N2Nc2ccc(Cl)cc2Cl)cc1Br (stereo not given)	0.379	-0.0156	0.19	0.141	1.61	1.9	1.11	0.809 (inactive)	1.58	-0.199
C[C@]1(C(=O)NC2CC2)c2ccccc2C(=O)N(Cc2cc(C(F)(F)F)cc(C(F)(F)F)c2)[C@H]1c1ccc(CO)cc1	0.098	0.14	0.0458	0.31	1.26	0.354	1.26	-0.583 (inactive)	0.603	-0.0994
C#CCN(CC=C(C)C)[C@H](CO)c1ccccc1	-0.418	0.0737	-0.164	-0.078	0.204	-0.223	-0.187	-0.154 (inactive)	-0.0173	-0.199
CCC(CC)C(O)C1C=CC2C(=O)N(C)C(=O)C2N1Nc1ccccc1 (stereo not given)	0.53	0.219	0.117	0.258	1.47	1.47	0.816	1.97 (inactive)	0.876	-0.134
COCCCN1C(=O)[C@@]2(Cc3ccccc31)c1ccccc1C(=O)N(Cc1ccccc1C(F)(F)F)[C@H]2c1ccc(CO)cc1	-0.774	0.356	-0.123	-0.179	-0.16	-0.0485	0.848	-0.0864 (inactive)	0.222	-0.526
[N-]=[N+]=Nc1ccccc1C[C@]1(C(=O)NCC(O)CO)N=C(c2ccc(OCCCO)cc2)O[C@H]1c1ccccc1N=[N+]=[N-] (stereo not given in full)	0.722	0.0264	0.056	0.33	0.379	1.45	0.753	-0.516 (inactive)	0.375	-0.0994
CCOC(=O)C=Cc1cc([N+](=O)[O-])ccc1O	0.36	-0.11	-0.159	-0.239	-1	-0.306	0.358	2.07 (inactive)	-0.31	0.0044
NC(=O)[C@@H]1[C@H]2C(=O)O[C@H](c3ccccc3)[C@H](c3ccccc3)N2[C@H](c2ccc(O)cc2)[C@@]12C(=O)Nc1ccc(C#CC3(O)CCCCCC3)cc12	0.372	0.167	0.0075	0.244	0.0065	0.959	1.42	0.854 (inactive)	-0.0686	-0.0645
COc1ccc(NN2C(C(O)c3ccc([N+](=O)[O-])cc3)C=CC3C(=O)N(C4CCCCC4)C(=O)C32)cc1 (stereo not given)	0.091	-0.174	-0.0782	0.389	0.901	0.348	0.755	-0.068 (inactive)	0.844	-0.0346

SMILES	composite z-score [1]	composite z-score [2]	composite z-score [3]	composite z-score [4]	composite z-score [5]	composite z-score [6]	composite z-score [7]	z-score [8]	composite z-score [9]	composite z-score [10]
CCN(CC)c1ccc(N2CC=CC34O[C@@H]5/C=C\CCCOC(=O)C5[C@H]3C(=O)N(CCO)[C@@H]4C2=O)cc1 (stereo not given in full)	0.244	-0.542	-0.0785	-0.715	-1.24	1.84	0.632	0.599 (inactive)	-0.584	-0.0061
O=C1NC(=O)C2C1C=CC(C(O)Cc1ccccc1)N2Nc1ccc(Cl)cc1Cl (stereo not given)	0.536	-0.169	-0.0374	-0.634	0.614	2	0.371	1.53 (inactive)	0.337	0.176
O=C(NCc1ccccc1)[C@@]1(CCS(=O)(=O)c2ccccc2)N=C(c2ccc(OCCCO)cc2)O[C@H]1c1ccccc1	-0.0744	0.345	0.115	0.488	1.56	1.82	1.19	-2.73 (inactive)	1.6	0.0274
COCCCNC(=O)C1N=C(c2ccc(OCCCO)cc2)N(c2ccccc2)O1 (stereo not given)	-0.39	0.461	0.0038	0.848	0.872	0.124	0.609	3.02 (inactive)	0.504	0.0176
CC(C)(C)OC(=O)CC[C@@]1(C(=O)NCCN2CCOCC2)N=C(c2ccc(OCCCO)cc2)O[C@@H]1c1ccccc1N=[N+]=[N-]	0.793	0.122	0.0789	1.01	1.49	1.56	1.32	4.07 (inactive)	1.67	0.232
OC([C@@H]1CC(c2ccccc2)=NO1)[C@H]1CC(c2ccccc2)=NO1 (stereo not given in full)	0.0787	-0.141	-0.0634	0.287	0.178	-0.0896	0.563	0.364 (inactive)	0.227	0.0024
COCCOC(=O)N1C(=O)[C@@]2(c3cc(C#CC4=CCCCC4)ccc31)[C@H](C(=O)Nc1nc3ccccc3s1)[C@H]1C(=O)O[C@H](c3ccccc3)[C@H](c3ccccc3)N1[C@@H]2c1ccc(OCCO)cc1	-0.152	0.471	-0.0009	0.427	1.12	0.342	0.899	2.19 (inactive)	0.146	-0.0994
[N-]=[N+]=NCc1ccccc1[C@H]1OC(c2ccc(OCCCO)cc2)=N[C@@]1(Cc1ccccc1)C(=O)NCc1ccccc1	-0.0101	0.742	-0.0184	1.27	1.24	2.05	0.921	-1.5 (inactive)	0.513	-0.331
C=CCOC(=O)[C@H]1[C@@H]2C(=O)O[C@@H](c3ccccc3)[C@@H](c3ccccc3)N2[C@@H](c2ccc(OCCOC(=O)[C@@H]3C[C@@H]4C(=O)N[C@@H](CCCC[N+](C)(C)C)C(=O)N4[C@@H]3c3ccc(O)cc3)cc2)[C@]12C(=O)Nc1ccccc12	-0.518	0.964	-0.0503	0.439	0.459	0.206	1.15	0.277 (inactive)	-0.367	-0.0618
CC(C)C[C@@H]1NC(=O)[C@H]2C[C@@H](C(=O)NCCCCCCN)[C@@H](c3ccc(O)cc3)N2C1=O	0.839	0.252	-0.0212	-0.0652	-0.277	0.612	1.1	-0.811 (inactive)	0.472	0.134
CS(=O)(=O)CCOC(=O)C1=CC(CCCO)=CC(c2ccc(CN3CCCC3)cc2)N(Cc2cc3c(cc2Br)OCO3)C=C1C(=O)OCCS(C)(=O)=O (stereo not given)	0.26	1.77	0.127	1.22	1.38	2.1	1.25	-0.271 (inactive)	0.624	0.224
CCCC[C@@H]1C[C@H]1[C@@H](NC(=O)c1ccco1)c1ccc(Cl)cc1	0.159	0.308	0.0296	0.0982	1.22	1.01	1.05	-1.51 (inactive)	0.829	0.0274
COC(=O)c1c(CC[C@@H](CO)NC(=O)N[C@H](Cn2cc(Cc3ccccc3)nn2)C(C)C)oc(C(C)=O)c1C(=O)OC	-0.234	0.128	-0.119	1.09	0.0441	0.0567	1.06	0.82 (inactive)	0.059	-0.236
COc1ccc(C(=O)Nc2ccc(CN3C(=O)[C@@]4(O[C@@H](CCn5cc([C@H](O)c6ccccc6)nn5)[C@H]([Si](C)(C)c5ccc(OC)cc5)[C@H]4C)c4ccccc43)cc2)cc1	-0.197	0.315	0.484	-0.164	-0.244	0.258	1.05	-2.48 (inactive)	0.217	-0.0391
[N-]=[N+]=Nc1ccccc1[C@H]1OC(c2ccc(OCCCO)cc2)=N[C@@]1(Cc1ccccc1)C(=O)O	0.0481	0.466	0.0363	0.641	1.05	1.69	1.3	1.02 (inactive)	0.693	-0.374
C=CCOC(=O)[C@H]1[C@@H]2C(=O)O[C@@H](c3ccccc3)[C@@H](c3ccccc3)N2[C@@H](c2ccc(OCCOC(=O)[C@H]3C[C@H]4C(=O)N5CCC[C@H]5C(=O)N4[C@H]3c3ccc(O)cc3)cc2)[C@]12C(=O)Nc1ccccc12	-0.168	0.847	0.0069	0.516	1.47	1.33	1.4	1.31 (inactive)	0.0557	0.0881
